According to PubChem BioAssay (NCATS):
Records with an inconclusive call do not appear. Calls of active or inactive are those of the source. Calls come from the whole dose curve; as a rule, active = well fitted cell-killing curve with a large enough effect; inconclusive = small, poorly fitted or top-dose-only effect, or effect the other way; inactive = no such curve, though single readings can be large or run the other way.

Assay: Quantitative High-Throughput drug screen in 47 multiple myeloma cell lines against the NCATS MIPE library collection: PCM6_Riken cell viability assay (AID 1919870); note: nearly all actives have a fitted effect of over 30% in size
Conditions: CellTiter-Glo ATP, 48 h; series mostly up to 45.8 µM
In short: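 500 cells/well; MIPE 4.0 drugs pin-transferred; 48 h, 37C, 5% CO2. CellTiter-Glo, 5 min RT, luminescence. Controls: DMSO 100%, media 0%.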
Potency is the fitted concentration of half-maximal effect.

SMILES | Potency
CN(C)CC[C@H](CSc1ccccc1)Nc1ccc(S(=O)(=O)NC(=O)c2ccc(N3CCN(Cc4ccccc4-c4ccc(Cl)cc4)CC3)cc2)cc1[N+](=O)[O-] | 0.0526 µM (active)
C[C@@H]1C[C@H]2[C@@H]3CCC4=CC(=O)C=C[C@]4(C)[C@@]3(F)[C@@H](O)C[C@]2(C)[C@@]1(O)C(=O)CO | inactive
C[C@]12C=CC(=O)C=C1CC[C@@H]1[C@@H]2[C@@H](O)C[C@@]2(C)[C@@H]1CC[C@]2(O)C(=O)CO | inactive
CN1CCN2c3ncccc3Cc3ccccc3C2C1 (centres undefined) | inactive
N#CC(c1ccnc(NCCc2cccnc2)n1)c1nc2ccccc2s1 (centres undefined) | 5.9 µM (active)
CN1[C@H]2CC[C@H]1CC(OC(=O)c1c[nH]c3ccccc13)C2 (some centres undefined) | 6.62 µM (active)
Cc1cnc(-c2cc(N3CCN(C(=O)CCS(C)(=O)=O)CC3)ncc2Cl)c(C)c1 | inactive
CN[C@@H]1[C@@H](O)[C@@H](O[C@@H]2[C@@H](O)[C@H](O[C@H]3O[C@H](CN)[C@@H](O)[C@H](O)[C@@H]3O)[C@@H](N)C[C@@H]2NC(=O)[C@@H](O)CN)OC[C@]1(C)O | inactive
NS(=O)(=O)c1cc(Cl)c(Cl)c(S(N)(=O)=O)c1 | inactive
CCN(CC)CCCCNc1nc2cc(Cl)c(Cl)cc2nc1-c1ccc(-c2cccs2)s1 | 8.33 µM (active)
CO[C@H]1/C=C\O[C@@]2(C)Oc3c(C)c(O)c4c(O)c(c(C=NN5CCN(C6CCCC6)CC5)c(O)c4c3C2=O)NC(=O)C(C)=CC=C[C@H](C)[C@H](O)[C@@H](C)[C@@H](O)[C@@H](C)[C@H](OC(C)=O)[C@H]1C | 0.118 µM (active)
CC[C@H](NC(=O)[C@H](C)NC)C(=O)N1C[C@@H](O)C[C@H]1Cc1c(-c2[nH]c3cc(F)ccc3c2C[C@H]2C[C@H](O)CN2C(=O)[C@H](CC)NC(=O)[C@H](C)NC)[nH]c2cc(F)ccc12 | 5.9 µM (active)
COc1cc(C=CC(=O)O)ccc1O | inactive
Cc1ccc2c(=O)c3cccc(CC(=O)O)c3oc2c1C | 23.5 µM (active)
O=C(NCCCCN1CCOCC1)c1cc2ccccc2o1 | inactive
Cc1[nH]c(C=C2C(=O)Nc3ccc(S(=O)(=O)N(C)c4cccc(Cl)c4)cc32)c(C)c1C(=O)N1CCN(C)CC1 | 14.8 µM (active)
N[C@@H](CC(=O)N1CCn2c(nnc2C(F)(F)F)C1)Cc1cc(F)c(F)cc1F | inactive
O=C(NC[C@H](O)CO)c1ccncc1Nc1ccc(I)cc1F | 16.6 µM (active)
CCOC(=O)N1CCN([N+]([O-])=NOc2cc(ON=[N+]([O-])N3CCN(C(=O)OCC)CC3)c([N+](=O)[O-])cc2[N+](=O)[O-])CC1 | 6.62 µM (active)
